Measurements published in PubChem BioAssay AID1159580 (chemical genetic matrix, 2015).
Among all 5,500 compounds or so, about 2,000 (36%) were called active. Inconclusive results (about 18%) are left out. Cut-off read from the data, not from the text of the source: active = normalized growth mostly below about 0.91 (no sharp cut-off); inconclusive = no clear call, values can overlap the other calls; inactive = mostly above about 0.92. This is one part of the list.

Test: chemical genetic growth profiling, strain panel (AID 1159580);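 note: tested at 20 µM; growth read once vehicle control cultures reached saturation at 30 °C; 1 = growth at the plate median or of vehicle wells; lower values mean less growth of the strain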
Settings: growth OD
[1] = S. cerevisiae deletion strains, locus YAR019C, strain CDC15, stronger effect = lower value
[2] = S. cerevisiae deletion strains, locus YBL105C, strain PKC1, stronger effect = lower value
[3] = S. cerevisiae deletion strains, locus YBR135W, strain CKS1, stronger effect = lower value
[4] = S. cerevisiae deletion strains, locus YBR136W, strain MEC1, stronger effect = lower value
[5] = S. cerevisiae deletion strains, locus YBR160W, strain CDC28, stronger effect = lower value
[6] = S. cerevisiae deletion strains, locus YDL017W, strain CDC7, stronger effect = lower value
[7] = S. cerevisiae deletion strains, locus YDL028C, strain MPS1, stronger effect = lower value
[8] = S. cerevisiae deletion strains, locus YDL101C, strain DUN1, stronger effect = lower value
[9] = S. cerevisiae deletion strains, locus YDL108W, strain KIN28, stronger effect = lower value
[10] = S. cerevisiae deletion strains, locus YDL132W, strain cdc53, stronger effect = lower value
[11] = S. cerevisiae deletion strains, locus YDL214C, strain PRR2, stronger effect = lower value
[12] = S. cerevisiae deletion strains, locus YDR052C, strain DBF4, stronger effect = lower value
[13] = S. cerevisiae deletion strains, locus YDR054C, strain cdc34, stronger effect = lower value
[14] = S. cerevisiae deletion strains, locus YDR226W, strain ADK1, stronger effect = lower value
[15] = S. cerevisiae deletion strains, locus YDR477W, strain SNF1, stronger effect = lower value
[16] = S. cerevisiae deletion strains, locus YER123W, strain YCK3, stronger effect = lower value
[17] = S. cerevisiae deletion strains, locus YER133W, strain GLC7, stronger effect = lower value
[18] = S. cerevisiae deletion strains, locus YFL009W, strain cdc4, stronger effect = lower value
[19] = S. cerevisiae deletion strains, locus YFL029C, strain CAK1, stronger effect = lower value
[20] = S. cerevisiae deletion strains, locus YFR003C, strain YPI1, stronger effect = lower value
[21] = S. cerevisiae deletion strains, locus YFR019W, strain FAB1, stronger effect = lower value
[22] = S. cerevisiae deletion strains, locus YFR028C, strain CDC14, stronger effect = lower value
[23] = S. cerevisiae deletion strains, locus YGR040W, strain KSS1, stronger effect = lower value
[24] = S. cerevisiae deletion strains, locus YGR052W, strain FMP48, stronger effect = lower value
[25] = S. cerevisiae deletion strains, locus YGR092W, strain DBF2, stronger effect = lower value
[26] = S. cerevisiae deletion strains, locus YHR030C, strain SLT2, stronger effect = lower value
[27] = S. cerevisiae deletion strains, locus YHR079C, strain IRE1, stronger effect = lower value
[28] = S. cerevisiae deletion strains, locus YHR082C, strain KSP1, stronger effect = lower value
[29] = S. cerevisiae deletion strains, locus YHR205W, strain SCH9, stronger effect = lower value
[30] = S. cerevisiae deletion strains, locus YIL147C, strain SLN1, stronger effect = lower value
[31] = S. cerevisiae deletion strains, locus YJL095W, strain BCK1, stronger effect = lower value
[32] = S. cerevisiae deletion strains, locus YJL157C, strain FAR1, stronger effect = lower value
[33] = S. cerevisiae deletion strains, locus YJR016C, strain ILV3, stronger effect = lower value
[34] = S. cerevisiae deletion strains, locus YJR066W, strain TOR1 (second series), stronger effect = lower value
[35] = S. cerevisiae deletion strains, locus YJR066W, strain TOR1, stronger effect = lower value
[36] = S. cerevisiae deletion strains, locus YKL048C, strain ELM1, stronger effect = lower value
[37] = S. cerevisiae deletion strains, locus YKL067W, strain YNK1, stronger effect = lower value
[38] = S. cerevisiae deletion strains, locus YKL101W, strain HSL1, stronger effect = lower value
[39] = S. cerevisiae deletion strains, locus YKL193C, strain SDS22, stronger effect = lower value
[40] = S. cerevisiae deletion strains, locus YKL203C, strain TOR2, stronger effect = lower value
[41] = S. cerevisiae deletion strains, locus YLR113W, strain HOG1, stronger effect = lower value
[42] = S. cerevisiae deletion strains, locus YLR133W, strain CKI1, stronger effect = lower value
[43] = S. cerevisiae deletion strains, locus YLR403W, strain SFP1, stronger effect = lower value
[44] = S. cerevisiae deletion strains, locus YML070W, strain DAK1, stronger effect = lower value
[45] = S. cerevisiae deletion strains, locus YMR001C, strain CDC5, stronger effect = lower value
[46] = S. cerevisiae deletion strains, locus YMR205C, strain PFK2 (second series), stronger effect = lower value
[47] = S. cerevisiae deletion strains, locus YMR277W, strain FCP1, stronger effect = lower value
[48] = S. cerevisiae deletion strains, locus YNL006W, strain LST8, stronger effect = lower value
[49] = S. cerevisiae deletion strains, locus YNL020C, strain ARK1, stronger effect = lower value
[50] = S. cerevisiae deletion strains, locus YNL161W, strain CBK1, stronger effect = lower value
[51] = S. cerevisiae deletion strains, locus YNL183C, strain NPR1, stronger effect = lower value
[52] = S. cerevisiae deletion strains, locus YNL207W, strain RIO2, stronger effect = lower value
[53] = S. cerevisiae deletion strains, locus YNL222W, strain SSU72, stronger effect = lower value
[54] = S. cerevisiae deletion strains, locus YNL307C, strain MCK1 (second series), stronger effect = lower value
[55] = S. cerevisiae deletion strains, locus YOL078W, strain AVO1, stronger effect = lower value
[56] = S. cerevisiae deletion strains, locus YOL136C, strain PFK27, stronger effect = lower value
[57] = S. cerevisiae deletion strains, locus YOR061W, strain CKA2, stronger effect = lower value
[58] = S. cerevisiae deletion strains, locus YOR119C, strain RIO1, stronger effect = lower value
[59] = S. cerevisiae deletion strains, locus YOR231W, strain MKK1, stronger effect = lower value
[60] = S. cerevisiae deletion strains, locus YOR329C, strain SCD5, stronger effect = lower value
[61] = S. cerevisiae deletion strains, locus YPL031C, strain PHO85, stronger effect = lower value
[62] = S. cerevisiae deletion strains, locus YPL153C, strain RAD53, stronger effect = lower value
[63] = S. cerevisiae deletion strains, locus YPL204W, strain HRR25, stronger effect = lower value
[64] = S. cerevisiae deletion strains, locus YPL209C, strain IPL1, stronger effect = lower value
[65] = S. cerevisiae deletion strains, locus YPL256C, strain CLN2, stronger effect = lower value
[66] = S. cerevisiae deletion strains, locus YPR025C, strain CCL1, stronger effect = lower value
[67] = S. cerevisiae deletion strains, locus YPR106W, strain ISR1, stronger effect = lower value
[68] = S. cerevisiae deletion strains, locus YPR111W, strain DBF20, stronger effect = lower value
[69] = S. cerevisiae deletion strains, strain NNK1, stronger effect = lower value
[70] = S. cerevisiae deletion strains, strain TSCII, stronger effect = lower value

Measured: normalized growth

O=C1Nc2ccccc2/C1=C\c1c[nH]c2ccccc12
active: [1] 0.472 | [2] 0.627 | [4] 0.88 | [5] 0.843 | [6] 0.717 | [8] 0.491 | [10] 0.628 | [11] 0.289 | [12] 0.91 | [13] 0.432 | [14] 0.84 | [15] 0.135 | [16] 0.249 | [17] 0.202 | [18] 0.526 | [19] 0.472 | [20] 0.894 | [21] 0.168 | [22] 0.753 | [23] 0.164 | [24] 0.126 | [25] 0.109 | [26] 0.101 | [27] 0.1 | [28] 0.136 | [29] 0.0414 | [30] 0.814 | [31] 0.0968 | [32] 0.239 | [34] 0.111 | [35] 0.111 | [36] 0.325 | [37] 0.407 | [38] 0.242 | [39] 0.618 | [40] 0.123 | [41] 0.118 | [42] 0.19 | [43] 0.108 | [44] 0.219 | [45] 0.781 | [46] 0.401 | [47] 0.548 | [48] 0.454 | [49] 0.19 | [50] 0.639 | [51] 0.133 | [52] 0.605 | [53] 0.674 | [54] 0.134 | [55] 0.609 | [56] 0.254 | [57] 0.244 | [58] 0.154 | [59] 0.125 | [60] 0.612 | [61] 0.112 | [62] 0.124 | [63] 0.125 | [64] 0.694 | [65] 0.128 | [66] 0.753 | [67] 0.863 | [69] 0.527 | [70] 0.384
inactive: [3] 0.926 | [7] 0.927 | [9] 0.924 | [33] 0.914 | [68] 0.93

O=C1/C(=C/c2c[nH]c3ccccc23)CSc2ccccc21
inactive: [1] 0.989 | [2] 0.975 | [3] 0.981 | [4] 0.966 | [5] 0.99 | [6] 0.983 | [7] 0.979 | [8] 0.98 | [9] 0.987 | [10] 0.99 | [11] 0.938 | [12] 0.985 | [13] 0.987 | [14] 0.983 | [15] 0.961 | [16] 0.906 | [17] 0.948 | [18] 0.988 | [19] 0.988 | [20] 0.987 | [21] 0.973 | [22] 0.98 | [23] 0.947 | [24] 1.04 | [25] 0.945 | [26] 1.07 | [27] 1.06 | [28] 1.01 | [29] 0.957 | [30] 0.965 | [31] 1.02 | S. cerevisiae deletion strains, locus YJL128C, strain PBS2, stronger effect = lower value 0.944 | [32] 0.943 | [33] 0.98 | [34] 0.913 | [35] 1.03 | [36] 0.949 | [37] 0.964 | [38] 0.945 | [39] 0.984 | [40] 1.02 | [41] 1.05 | [42] 0.975 | [43] 0.942 | [44] 0.944 | [45] 0.976 | [46] 0.979 | [47] 0.983 | [48] 0.993 | [49] 0.948 | [50] 0.991 | [51] 1.05 | [52] 0.997 | [53] 0.982 | [54] 0.995 | [55] 0.994 | [56] 0.931 | [57] 0.958 | [58] 0.982 | [59] 1.05 | [60] 0.99 | [61] 0.947 | [62] 0.924 | [63] 0.928 | [64] 0.989 | [65] 1.04 | [66] 0.986 | [67] 0.978 | [68] 0.979 | [69] 0.98 | [70] 0.984

O=C1NC(=S)NC(=O)C1=Cc1cccc2ccccc12
inactive: S. cerevisiae deletion strains, locus YAL013W, strain DEP1, stronger effect = lower value 0.975 | S. cerevisiae deletion strains, locus YBR229C, strain ROT2, stronger effect = lower value 0.989 | S. cerevisiae deletion strains, locus YCL061C, strain MRC1, stronger effect = lower value 0.97 | [8] 0.963 | S. cerevisiae deletion strains, locus YDR150W, strain NUM1, stronger effect = lower value 0.891 | S. cerevisiae deletion strains, locus YEL061C, strain CIN8, stronger effect = lower value 0.976 | S. cerevisiae deletion strains, locus YGR078C, strain PAC10, stronger effect = lower value 0.976 | [26] 0.709 | S. cerevisiae deletion strains, locus YHR087W, strain rtc3, stronger effect = lower value 0.913 | S. cerevisiae deletion strains, locus YJR075W, strain HOC1, stronger effect = lower value 0.928 | S. cerevisiae deletion strains, locus YKL190W, strain CNB1, stronger effect = lower value 1 | S. cerevisiae deletion strains, locus YLR039C, strain RIC1, stronger effect = lower value 0.841 | S. cerevisiae deletion strains, locus YLR058C, strain SHM2 (second series), stronger effect = lower value 0.99 | S. cerevisiae deletion strains, locus YLR085C, strain ARP6, stronger effect = lower value 0.907 | S. cerevisiae deletion strains, locus YLR262C, strain YPT6, stronger effect = lower value 0.879 | S. cerevisiae deletion strains, locus YML094W, strain GIM5, stronger effect = lower value 0.954 | S. cerevisiae deletion strains, locus YMR219W, strain ESC1, stronger effect = lower value 0.985 | S. cerevisiae deletion strains, locus YMR263W, strain SAP30, stronger effect = lower value 0.93 | S. cerevisiae deletion strains, locus YNL128W, strain TEP1, stronger effect = lower value 0.991 | S. cerevisiae deletion strains, locus YNL153C, strain GIM3, stronger effect = lower value 0.979 | S. cerevisiae deletion strains, locus YNL298W, strain CLA4 (second series), stronger effect = lower value 0.995 | S. cerevisiae deletion strains, locus YNL322C, strain KRE1, stronger effect = lower value 0.986 | S. cerevisiae deletion strains, locus YNR030W, strain Alg12, stronger effect = lower value 0.988 | S. cerevisiae deletion strains, locus YPL055C, strain LGE1, stronger effect = lower value 0.92 | S. cerevisiae deletion strains, locus YPL241C, strain CIN2, stronger effect = lower value 0.983 | S. cerevisiae deletion strains, locus YPR135W, strain CTF4, stronger effect = lower value 0.806 | S. cerevisiae strains, strain wild type, stronger effect = lower value 0.998
